The source of these data is PubChem BioAssay (EPA / NIEHS).

Calls of active or inactive are those of the source. The calls were made as follows: active = hit-call score of the fitted dose curve at least 0.9, where 1 is the maximum; inactive = score below 0.9.

Read-out in the assay: Lipase C (LIPC), LIPC (gene 3990)
Kind of assay: LTEA_HepaRG_LIPC: Life Technologies and Expression Analysis (LTEA) Assay for Lipase C (LIPC) using HepaRG (AID 2283514). The conditions noted are these: mRNA level, 48 h; actives raise or lower the signal. As to the method: LTEA_HepaRG is a cell based, multiplexed-readout assay that uses HepaRG, a human liver cell line, with measurements taken at 48 hours after chemical dosing on a 96-well plate.LTEA_HepaRG_LIPC is one of 102 assay component(s) measured in the LTEA HepaRG cell culture assay. It is a marker of Steatosis.Data from the assay component LTEA_HepaRG_LIPC was analyzed into 1 endpoint. This assay endpoint, LTEA_HepaRG_LIPC, was analyzed with bidirectional fitting relative to DMSO as the negative control and baseline of activity. Using a type of inducible reporter, measures of mRNA induction for gain or loss-of-signal activity can be used to understand regulation of transcription factor activity. To generalize the intended target to other relatable targets, this assay endpoint is annotated to the esterase intended target family, where the subfamily is lipase.
A total of 1060 chemcials from the ToxCast library were tested in eight-point concentration-response experiments. Cell culture and cytotoxicity assays were conducted at Thermo Fisher Scientific's Custom Services facility (Madison, WI). A single lot of human HepaRG cells (Thermo Fisher Scientific, Frederick, MD) was used for the cell culture experiments. 96-well format collagen type I coated plates of human HepaRG cells were prepared using established methods. Briefly, cryopreserved HepaRG cells were thawed, plated at a density of approximately 100,000 cells/well in HepaRG Thaw, Plate, and General Purpose media (HPRG770, Thermo Fisher Scientific), and incubated for 48 hours. 0.5% DMSO was selected as vehicle control to balance the requisite need of DMSO in HepaRG cultures to maintain differentiation (for example, baseline metabolism, proportions of hepatocytes vs. cholangiocytes), while enabling further hepatic receptor pathway activation (for example, PXR and CAR) in response to chemical exposure. 48 hours after plating, the culture medium was replaced with HepaRG Serum-Free Incudtion Media. Cells were exposed to each test chemical in duplicate and maintained in CO2 incubators for another 48 hours. Chemical plates were thawed to room temperature and 200x concentrations of treatment groups were prepared. 8-point conentration-reponse curves were made with the highest exposure at 100 uM, followed by half-log dilutions, all in 0.5% DMSO. Each test plate contained variouse controls, induction positive controls (1mM phenobarbital), cytotoxicity positive controls ([…] aflatoxin B1), vehicle controls (0.5% DMSO), and total lysis controls (0.5% DMSO). Cell morphology images were taken using an Essen IncuCyte FLR automated microscope, with six 96-well plates imaged in about 24 minutes. Images were captured and exported and JPEG files. Spent culture media was transfered to black-well plates for the LDH assay, and remaining media was sorted at -80 C for later use. Cells were treated with RLT buffer and frozen until shipped for gene expression analysis. Total RNA was isolated from the cell suspension in 75 uL of Buffer RLT (Qiagen, Germantown, MD 20874) by Quintiles/Expression Analysis (Durham, NC) using a custom isolation procedure. Total RNA from each plate well was transferred to a preamplification plate. Fluidigm's 96.96 Dynamic ArrayTM (Fluidigm, Amsterdam, the Netherlands) technology was used for gene expression analyses by quantitative reverse transcription polymerase chain reaction (qRT-PCR, performed by Quintiles/Expression Analysis, Durham, NC)89. Standard TaqManTM Assays (Applied Biosystems/ThermoFisher Scientific, Foster City, CA) were used to assess the expression of 93 genes selected based on their selectivity and sensitivity to important hepatic receptors known to be modulated by environmental chemicals; importance in human hepatocyte functionality; and hepatotoxicity. […]
Turning to `C=CCOC(Cn1ccnc1)c1ccc(Cl)cc1Cl` (stereo not given), the half-maximal activity concentration (AC50) is 33 µM (active).
As to `COC(=O)CSc1cc(N=c2sc(=O)n3n2CCCC3)c(F)cc1Cl`, the compound was called inactive.
Consider `CC(=O)S[C@@H]1CC2=CC(=O)CC[C@]2(C)[C@H]2CC[C@@]3(C)[C@@H](CC[C@@]34CCC(=O)O4)[C@H]12`, for which the concentration at half-maximal activity (AC50) is 50 µM (active).
For `CC(C)(C)[C@@H](O)[C@@H](Cc1ccc(Cl)cc1)n1cncn1`, the compound was called inactive.
Same read-out and setting: then `CCCOC(=O)NCCCN(C)C`, with “inactive”.
Consider `Cc1nn(C)c(Oc2ccccc2)c1C=NOCc1ccc(C(=O)OC(C)(C)C)cc1`, for which the AC50 was 24.2 µM (active).
On to `CCOC(=O)C(C)Oc1ccc(Oc2cnc3cc(Cl)ccc3n2)cc1` (stereo not given), for which the compound was called inactive.
Take `CC(=O)[C@H]1CC[C@H]2[C@@H]3CCC4=CC(=O)CC[C@]4(C)[C@H]3CC[C@]12C`: the AC50 is 34.6 µM (active).
Still for that read-out and setting: then `CCCN(CCC)c1c([N+](=O)[O-])cc(C(F)(F)F)c(N)c1[N+](=O)[O-]`, with 50 µM (active).
On to `CCNc1nc(N)nc(Cl)n1`, for which the result was inactive.
On to `C[C@]12CC[C@@H]3c4ccc(O)cc4C[C@@H](CCCCCCCCCS(=O)CCCC(F)(F)C(F)(F)F)[C@H]3[C@@H]1CC[C@@H]2O` (stereo not given in full), for which the AC50 is 50 µM (active).
Take `CC(C)(c1ccc(O)cc1)c1ccc(O)cc1`: the outcome was inactive.
As for `CCCN(CCC)C(=O)SCC`, the outcome was inactive.
Still for that read-out and setting: with `CCCCCCC(C)OC(=O)COc1nc(F)c(Cl)c(N)c1Cl` (stereo not given) the entry was “inactive”.
The same measure, in the same setting: with `C[C@]12C[C@H](O)[C@H]3[C@@H](CCC4=CC(=O)CC[C@@]43C)[C@@H]1CC[C@@H]2C(=O)CO` the entry was “inactive”; with `N#CSCSc1nc2ccccc2s1`, “inactive”.
On to `Oc1ccc(C(c2ccc(O)cc2)C(Cl)(Cl)Cl)cc1`, for which the concentration at half-maximal activity (AC50) is 78.8 µM (active).
The same measure, in the same setting: with `N[C@@H](Cc1cc(I)c(Oc2ccc(O)c(I)c2)c(I)c1)C(=O)O` the figure was 72.3 µM (active).
On the same count and under the same terms, then `CCN(Cc1c(F)cccc1Cl)c1c([N+](=O)[O-])cc(C(F)(F)F)cc1[N+](=O)[O-]`, with 50 µM (active); and `O=C(O)C1(C(=O)Nc2ccc(Cl)cc2Cl)CC1`, with 76.2 µM (active).
Same read-out and setting: with `CCOC(=O)NCCOc1ccc(Oc2ccccc2)cc1` the figure was 89 µM (active).
For the compound `O=C(O)c1ccccc1`, the call was inactive.
Still for that read-out and setting: then `CCOC(=O)C(C)Oc1ccc(Oc2nc3ccc(Cl)cc3o2)cc1` (stereo not given), with “inactive”; and `C#CCOC(=O)[C@@H](C)Oc1ccc(Oc2ncc(Cl)cc2F)cc1`, with “inactive”.
Still for that read-out and setting: with `CCOC(=O)c1ccc(O)cc1` the entry was “inactive”; with `CN(C)C(=O)Nc1ccc(Cl)c(Cl)c1`, “inactive”.
For `CCCCC(CC)CN1C(=O)C2C3C=CC(C3)C2C1=O` (stereo not given), the AC50 is 88.2 µM (active).
As to `c1ccc2[nH]c(-c3cscn3)nc2c1`, the result was inactive.
For `O=C(Nc1ccc([N+](=O)[O-])cc1Cl)c1cc(Cl)ccc1O`, the AC50 was 4.31 µM (active).
Take `CCC(C)OC(=O)N1CCCCC1CCO` (stereo not given): the call was inactive.
Same read-out and setting: with `O=C(c1ccc(O)cc1O)c1ccc(O)cc1O` the entry was “inactive”; with `CSC(=O)c1cccc2nnsc12`, “inactive”; with `COc1c(Cl)ccc(Cl)c1C(=O)O`, “inactive”.
For the compound `CCCCC(CC)COC(=O)c1ccccc1C(=O)O` (stereo not given), the call was inactive.
On to `COC(=O)c1ccccc1C(=O)O`, for which the outcome was inactive.
Still for that read-out and setting: then `CCOC(=O)COc1cc(-n2ncc(C(F)(F)F)c(C)c2=O)c(F)cc1Cl`, with “inactive”; and `COC(=O)c1ccc(I)cc1S(=O)(=O)NC(=O)Nc1nc(C)nc(OC)n1`, with “inactive”.
Still for that read-out and setting: with `CCCCOC(=O)[C@@H](C)Oc1ccc(Oc2ccc(C(F)(F)F)cn2)cc1` the entry was “inactive”.
The same measure, in the same setting: then `OB(O)O`, with “inactive”.
For the compound `S=C([S-])NCCNC(=S)[S-].[Mn+2]`, the AC50 was 7.28 µM (active).

As a reminder, the AC50 is the concentration giving half of the maximal activity seen.
